Several values for one entry are separate records, joined by “and”; a condition that tells them apart may be missing. Identical values can stand only once. Inconclusive results are not listed. The source holds several records for some structures; these can differ, active in one and inactive in another. Activity calls are given as the source filed them. Unless noted, the call rests on the fitted dose curve.
What was measured:
[1] = Nuclear factor erythroid 2-related factor 2/antioxidant responsive element (Nrf2/ARE) small molecule agonists: qHTS cell viability counter screen in human keratinocytes (AID 1919968; active means well fitted curve in the direction sought with a large enough effect in the repeat runs; an effect the other way counts as inactive or inconclusive; further: nearly all actives have a fitted effect of over 55% in size; further: potency means the concentration at half of the fitted maximal effect)
Procedure, shortened: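 CellTiter-Fluor fluorescence, read 1 h after reagent, gave viability in the same wells as the ARE-luciferase assay. KeratinoSens cells (1,500/well) had 23 h compound exposure at 37 C/5% CO2 following 5 h plating.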

[2] = Nuclear factor erythroid 2-related factor 2/antioxidant responsive element (Nrf2/ARE) small molecule agonists: luciferase reporter gene qHTS assay in human keratinocytes (AID 1919969); further: nearly all actives have a fitted effect of over 35% in size; further: potency means the concentration at half of the fitted maximal effect
[3] = biological target: Gonadotropin-releasing hormone receptor (Homo sapiens) (UniProt P30968); assay: Human gonadotropin-releasing hormone receptor (GnRHR) small molecule agonists, calcium flux assay in GnRHR-HEK293 cells (AID 1920063); further: nearly all actives have a fitted effect of over 35% in size
Procedure, shortened: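 Agonist mode: compounds at 15 concentrations, in triplicate, went onto calcium dye-loaded GnRHR-HEK293 cells. Intracellular calcium was then followed as 480/540 nm fluorescence at 1 s intervals over 3 min.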

[4] = biological target: KiSS-1 receptor (Homo sapiens) (UniProt Q969F8); assay: Human kisspeptin (KISS1R) small molecule agonists, calcium flux assay in KISS1R-HEK293 cells (AID 1920064; active means well fitted curve in the direction sought with a large enough effect in the repeat runs; an effect the other way counts as inactive or inconclusive)
Procedure, shortened: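 Agonist mode: intracellular calcium rise tracked at 1 s intervals over 3 min (480/540 nm) immediately after compound addition to dye-loaded KISS1R-HEK293 stable cells. Each compound tested at 15 concentrations in triplicate.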

[5] = G protein-coupled receptor (GPCR) small molecule agonists, calcium flux assay: HEK293 wild type cell line counter screen (AID 1920065)
Procedure, shortened: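 Calcium flux counter screen: compound added in agonist mode at 15 concentrations in triplicate to dye-loaded parental HEK293 cells. Fluorescence (480/540) read kinetically for 3 min; ATP served as positive control.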

[6] = p53 small molecule agonists, cell-based qHTS assay with human liver microsomes (AID 1963577);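 further: p53 response element beta-lactamase reporter cells with liver microsomes plus NADPH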
Procedure, shortened: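 In this qHTS, p53 response-element beta-lactamase cells receive test compound together with a microsome/NADPH activating system (0.5 mg/mL final each) and are incubated 16 h at 37 C before LiveBLAzer fluorescence detection.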

[7] = p53 small molecule agonists, cell-based qHTS assay with rat liver microsomes (AID 1963578)
Procedure, shortened: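 Agonist mode in p53RE-bla reporter cells, with compounds co-incubated 16 h at 37 C alongside 0.5 mg/mL rat liver microsomes and 0.5 mg/mL NADPH (final), followed by a 2 h LiveBLAzer detection step.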

[8] = p53 small molecule agonists, cell-based qHTS assay with rat liver microsomes: qHTS cell viability counter screen (AID 1963580); further: nearly all actives have a fitted effect of over 45% in size; further: potency means the concentration at half of the fitted maximal effect
Procedure, shortened: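 Rat liver microsome (0.5 mg/mL final) and NADPH (0.5 mg/mL final) co-incubation with compounds for 16 h at 37 C on HCT-116 p53RE-bla cells; cytotoxicity taken from intracellular ATP luminescence.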

[9] = p53 small molecule agonists, cell-based qHTS assay (AID 1963582; active means well fitted activation curve with a large enough effect in the signal ratio in the repeat runs, not every such curve was filed as active; the % refers to the signal ratio)
Procedure, shortened: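 Read-out is beta-lactamase FRET fluorescence after 2 h at room temperature with LiveBLAzer B/G substrate. p53 response element-bla cells were treated 16 h at 37 C with compounds in DMSO, added 5 h after seeding.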

[10] = biological target: 5-hydroxytryptamine receptor 2A (Homo sapiens) (UniProt P28223); assay: 5-hydroxytryptamine receptor 2A (HTR2A) small molecule antagonists, cell-based qHTS assay (AID 1963586); further: nearly all actives have a fitted effect of over 45% in size; further: potency means the concentration at half of the fitted maximal effect
Procedure, shortened: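 CHO cells stably expressing human HTR2A were plated for 18 h at 37 C, then loaded with calcium dye for 1 h. Compounds were preincubated 5 min at room temperature before DOI (4 nM solution) was added. Kinetic fluorescence was read for 3 min.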

[11] = biological target: 5-hydroxytryptamine receptor 2A (Homo sapiens) (UniProt P28223); assay: 5-hydroxytryptamine receptor 2A (HTR2A) small molecule agonists, cell-based qHTS assay (AID 1963587); further: nearly all actives have a fitted effect of over 30% in size
Procedure, shortened: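 Kinetic calcium-flux fluorescence (2 min, 1 sec intervals) after compound addition in agonist mode. HTR2A-CHO cells were cultured 18 h, then dye-loaded 1 h at 37 C.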

[12] = biological target: Muscarinic acetylcholine receptor M1 (Homo sapiens) (UniProt P11229); assay: Cholinergic receptor muscarinic 1 (CHRM1) small molecule antagonists, cell-based qHTS assay (AID 1963588); further: nearly all actives have a fitted effect of over 40% in size; further: potency means the concentration at half of the fitted maximal effect
Procedure, shortened: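 Compounds were tested at 15 concentrations in three independent runs. Dye-loaded CHRM1-CHO cells were exposed 5 min at room temperature before stimulation by acetylcholine added at 50nM. Intracellular calcium was read kinetically on FDSS for 3 min.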

[13] = cAMP Responsive Elements (CRE) small molecule agonists, cell-based qHTS assay (AID 1963590)
Procedure, shortened: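 Agonist mode: compound added to CRE-bla HEK 293T cells (2,000/well, 18 h after plating) for 3 h at 37 C/5% CO2. Reporter activity detected via FRET beta-lactamase substrate, 2 h room-temperature loading.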

[14] = cAMP Responsive Elements (CRE) small molecule antagonists, cell-based qHTS assay (AID 1963591; active means well fitted inhibition curve with a large enough effect in the signal ratio in the repeat runs, not every such curve was filed as active; the % refers to the signal ratio)
Procedure, shortened: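 Antagonist mode: compounds are added alongside the adenylyl cyclase activator NKH477 (0.25 uM final) to CRE-bla HEK293T cells for 3 h. LiveBLAzer FRET substrate, 2 h at room temperature, reports bla expression.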

[15] = biological target: Beta-2 adrenergic receptor (Homo sapiens) (UniProt P07550); assay: Adrenergic beta2 receptor (ADRB2) small molecule antagonists, cell-based qHTS assay (AID 1963592); further: series mostly up to about 92 µM; nearly all actives have a fitted effect of over 50% in size
Procedure, shortened: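 Assay format: CHO-ADRB2 cells, 18-20hr seeding at 37C/5% CO2, then compound plus 1nM isoproterenol agonist mix for 0.5hr RT. Homogeneous time-resolved fluorescence cAMP detection after 1hr, expressed as 665/615 nm ratio.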

[16] = biological target: D(2) dopamine receptor (Homo sapiens) (UniProt P14416); assay: Dopamine D2 receptor (DRD2) small molecule agonists, cell-based qHTS assay (AID 1963594); further: nearly all actives have a fitted effect of over 35% in size
Procedure, shortened: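 cAMP accumulation in DRD2-HEK293 cells measured by HTRF after 1 h detection; compounds added 10 min before NKH477 (200nM […]) forskolin-analogue stimulation, 30 min at room temperature, with Ro20-1724 present at 0.1 mM final.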

[17] = biological target: D(2) dopamine receptor (Homo sapiens) (UniProt P14416); assay: Dopamine D2 receptor (DRD2) small molecule antagonists, cell-based qHTS assay (AID 1963595; active means well fitted inhibition curve with a large enough effect in the signal ratio in the repeat runs, with a control signal flat; the % refers to the signal ratio)
Procedure, shortened: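 Antagonist mode in DRD2-HEK293 cells: after compound addition with 0.1 mM Ro20-1724, cells received quinpirole (12 nM) and NKH477 (200 nM) for 30 min at room temperature; HTRF cAMP read after 1 h detection.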

[18] = p53 small molecule agonists, cell-based qHTS assay: qHTS cell viability counter screen (AID 1963581); further: nearly all actives have a fitted effect of over 45% in size; further: potency means the concentration at half of the fitted maximal effect
Procedure, shortened: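 Counter screen read by CellTiter-Glo luminescence (ATP content, 30 min at room temperature), run in the same wells as the beta-lactamase reporter read. HCT-116 p53RE-bla cells saw compounds for 16 h at 37 C.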

[19] = biological target: Muscarinic acetylcholine receptor M1 (Homo sapiens) (UniProt P11229); assay: Cholinergic receptor muscarinic 1 (CHRM1) small molecule agonists, cell-based qHTS assay (AID 1963589); further: nearly all actives have a fitted effect of over 35% in size
Procedure, shortened: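 Agonist-mode calcium-flux screen: compounds at 15 concentrations, three independent runs, were pin-transferred onto dye-loaded human CHRM1-CHO cells. Fluorescence was then recorded kinetically every second over minutes.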

Measured: Potency

Sequence of D(2) dopamine receptor (Homo sapiens) (P14416 whole entry, looked up): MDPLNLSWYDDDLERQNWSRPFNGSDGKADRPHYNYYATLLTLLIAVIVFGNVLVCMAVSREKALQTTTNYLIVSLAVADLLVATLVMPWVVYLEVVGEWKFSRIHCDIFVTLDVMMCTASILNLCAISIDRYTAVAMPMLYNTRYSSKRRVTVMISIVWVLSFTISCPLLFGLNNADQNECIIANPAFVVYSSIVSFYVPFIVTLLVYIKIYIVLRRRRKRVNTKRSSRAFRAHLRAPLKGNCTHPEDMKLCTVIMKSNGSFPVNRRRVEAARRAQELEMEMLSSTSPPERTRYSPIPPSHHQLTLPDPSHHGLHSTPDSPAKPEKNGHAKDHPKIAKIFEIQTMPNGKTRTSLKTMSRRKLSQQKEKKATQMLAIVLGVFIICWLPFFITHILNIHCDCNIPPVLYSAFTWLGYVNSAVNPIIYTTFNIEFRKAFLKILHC
Sequence of Beta-2 adrenergic receptor (Homo sapiens) (P07550 whole entry, looked up): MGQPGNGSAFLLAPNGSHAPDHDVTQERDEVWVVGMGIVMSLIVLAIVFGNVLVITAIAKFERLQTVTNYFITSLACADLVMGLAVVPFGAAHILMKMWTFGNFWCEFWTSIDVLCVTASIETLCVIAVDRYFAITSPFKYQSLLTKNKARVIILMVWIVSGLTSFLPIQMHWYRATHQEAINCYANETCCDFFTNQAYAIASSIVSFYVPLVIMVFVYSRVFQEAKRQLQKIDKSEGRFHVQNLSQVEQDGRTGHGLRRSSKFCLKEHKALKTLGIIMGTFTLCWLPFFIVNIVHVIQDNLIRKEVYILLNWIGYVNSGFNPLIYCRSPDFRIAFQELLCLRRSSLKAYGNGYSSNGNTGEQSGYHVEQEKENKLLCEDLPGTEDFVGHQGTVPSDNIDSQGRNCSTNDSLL
Sequence of Muscarinic acetylcholine receptor M1 (Homo sapiens) (P11229 whole entry, looked up): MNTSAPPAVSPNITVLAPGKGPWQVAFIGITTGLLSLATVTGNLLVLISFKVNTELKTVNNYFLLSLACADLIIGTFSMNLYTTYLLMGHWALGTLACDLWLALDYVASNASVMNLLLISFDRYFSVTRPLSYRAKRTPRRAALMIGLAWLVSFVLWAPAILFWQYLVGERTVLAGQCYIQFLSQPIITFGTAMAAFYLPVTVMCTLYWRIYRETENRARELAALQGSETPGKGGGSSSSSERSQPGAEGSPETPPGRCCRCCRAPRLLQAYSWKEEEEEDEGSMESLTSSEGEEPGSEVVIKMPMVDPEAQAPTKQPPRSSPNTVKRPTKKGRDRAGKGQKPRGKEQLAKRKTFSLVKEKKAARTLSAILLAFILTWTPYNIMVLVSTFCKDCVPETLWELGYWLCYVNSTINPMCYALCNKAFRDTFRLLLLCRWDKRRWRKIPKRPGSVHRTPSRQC
Sequence of 5-hydroxytryptamine receptor 2A (Homo sapiens) (P28223 whole entry, looked up): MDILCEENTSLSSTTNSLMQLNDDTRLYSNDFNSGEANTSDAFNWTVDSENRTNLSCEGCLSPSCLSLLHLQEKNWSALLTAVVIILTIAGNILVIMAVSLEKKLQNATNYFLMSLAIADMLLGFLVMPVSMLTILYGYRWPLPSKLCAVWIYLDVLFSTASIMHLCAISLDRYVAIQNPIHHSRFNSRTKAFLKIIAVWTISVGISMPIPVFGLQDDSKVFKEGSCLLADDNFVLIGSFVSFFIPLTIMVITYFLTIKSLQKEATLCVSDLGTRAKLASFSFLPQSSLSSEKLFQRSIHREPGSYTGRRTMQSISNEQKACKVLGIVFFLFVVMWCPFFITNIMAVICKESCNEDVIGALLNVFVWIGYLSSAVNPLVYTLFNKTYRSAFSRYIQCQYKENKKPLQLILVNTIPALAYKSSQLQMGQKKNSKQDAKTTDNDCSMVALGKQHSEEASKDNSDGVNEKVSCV
Sequence of KiSS-1 receptor (Homo sapiens) (Q969F8 whole entry, looked up): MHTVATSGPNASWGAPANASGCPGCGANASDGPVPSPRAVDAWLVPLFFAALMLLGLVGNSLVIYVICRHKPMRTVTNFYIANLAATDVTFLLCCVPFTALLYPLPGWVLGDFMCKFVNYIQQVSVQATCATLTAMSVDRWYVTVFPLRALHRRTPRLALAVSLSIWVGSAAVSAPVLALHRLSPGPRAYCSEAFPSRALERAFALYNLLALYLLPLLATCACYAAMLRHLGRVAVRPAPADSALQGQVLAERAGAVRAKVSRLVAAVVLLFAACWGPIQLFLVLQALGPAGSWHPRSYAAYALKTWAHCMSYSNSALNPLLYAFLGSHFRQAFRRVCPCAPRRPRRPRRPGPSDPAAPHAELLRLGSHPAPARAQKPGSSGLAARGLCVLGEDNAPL
Sequence of Gonadotropin-releasing hormone receptor (Homo sapiens) (P30968 whole entry, looked up): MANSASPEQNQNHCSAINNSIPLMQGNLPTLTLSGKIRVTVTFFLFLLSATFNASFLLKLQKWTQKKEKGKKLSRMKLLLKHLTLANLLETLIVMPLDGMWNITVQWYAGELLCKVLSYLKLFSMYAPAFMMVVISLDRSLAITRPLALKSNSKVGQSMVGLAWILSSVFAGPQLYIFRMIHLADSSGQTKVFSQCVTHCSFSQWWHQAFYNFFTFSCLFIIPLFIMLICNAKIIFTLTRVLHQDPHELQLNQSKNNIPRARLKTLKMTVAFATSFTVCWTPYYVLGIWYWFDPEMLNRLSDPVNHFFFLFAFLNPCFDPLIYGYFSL

CCCOCCOCCO
not listed: [18] | [19]
inactive: all other assays above

CCOc1ccccc1OCC
not listed: [8] | [19]
inactive: all other assays above

COc1ccc2cc(C=O)ccc2c1
not listed: [13] | [16]
inactive: all other assays above

CC(C)CCCC(C)CCCC(C)CCCCC(C)CCCC(C)CCCC(C)C (centres undefined)
not listed: [11]
inactive: all other assays above

O=C(O)/C=C/c1ccc(Cn2ccnc2)cc1
not listed: [12]
inactive: all other assays above

O=C(O)c1ccc([N+](=O)[O-])cc1
not listed: [10]
inactive: all other assays above

C/C(Cl)=C/CCl
not listed: [8]
inactive: all other assays above

O=c1[nH]c2ccccc2c(=O)n1CCCl
not listed: [9]
inactive: all other assays above

O=C(O)CCCCCC(=O)O
not listed: [16]
inactive: all other assays above

O=S(=O)(O)CCS
not listed: [9] | [10] | [11] | [12] | [19]
inactive: all other assays above

O=C1NC(c2ccccc2)(c2ccccc2)C(=O)N1COP(=O)(O)O
not listed: [18]
inactive: all other assays above

CC(=O)Oc1ccccc1C(=O)Nc1ncc([N+](=O)[O-])s1
41.6 µM (active) and inactive: [8]
active: [1] 55.6 µM | [2] 39.3 µM and 29.8 µM | [18] 11.7 µM
not listed: [12] | [13] | [14] | [16]
inactive: all other assays above

Cc1ccc(N)cc1[N+](=O)[O-]
not listed: [10]
inactive: all other assays above

Cc1c(C)c2c(c(C)c1O)CCC(C)(COc1ccc(CC3SC(=O)NC3=O)cc1)O2 (centres undefined)
not listed: [9] | [10] | [11] | [12] | [13] | [14] | [19]
inactive: all other assays above

CC[C@H](c1ccc(O)cc1)[C@@H](CC)c1ccc(O)cc1
active: [1] 54.5 µM | [10] 33.4 µM and 14.5 µM | [12] 7.29 µM
not listed: [14]
inactive: all other assays above

— PubChem BioAssay (Tox21)
